A structure can be active in one record and inactive in another. Calls of active or inactive are those of the source. How the source made its calls: active means hit-call score of the fitted dose curve at least 0.9, where 1 is the maximum; inactive means score below 0.9.

A short description of this assay: BSK_3C_TissueFactor: BioMAP Diversity Plus: 3C Assay for Tissue Factor Biomarker Activity (AID 2282997). The settings on record: BioMAP 3C HUVEC, tissue factor biomarker readout; actives raise or lower the signal. On the procedure:
BSK_3C is a cell-based, multiplexed-readout assay that uses umbilical vein endothelium, a human vascular primary cell, with measurements taken at 24 hours after chemical dosing in a 96-well plate.BSK_3C_TissueFactor is an assay component measured in the BSK_3C assay. It measures Tissue Factor antibody related to regulation of gene expression using ELISA technology.Data from the assay component BSK_3C_TissueFactor was analyzed into 1 assay endpoint. This assay endpoint, BSK_3C_TissueFactor, was analyzed with bidirectional fitting relative to DMSO as the negative control and baseline of activity. Using a type of binding reporter, gain or loss-of-signal activity can be used to understand changes in the signaling as they relate to the gene F3. Furthermore, this assay endpoint can be referred to as a primary readout, because this assay has produced multiple assay endpoints where this one serves a signaling function. To generalize the intended target to other relatable targets, this assay endpoint is annotated to the cytokine intended target family, where the subfamily is coagulation factor.
The levels of cell surface (or secreted, indicated by the prefix "s") biomarker endpoints were measured by ELISA. Overt cytotoxicity to cells in confluent adherent cultures (all systems other than the BT system) was assessed by measuring total protein levels using sulforhodamine B (SRB) staining in parallel cultures at the time of biomarker measurements, indicated as SRB endpoints. For proliferation assays for adherent cell types, individual cell types are cultured at sub-confluence and relative cell numbers quantified by SRB staining at time points optimized for each system (48 h: 3C and CASM3C systems; 72 h: BT and HDF3CGF systems; 96 h: SAg system). SRB was performed by staining cells with 0.1% SRB after fixation with 10% TCA and reading wells at 560 nm.Viability and proliferation of PBMC (T cells) was quantified by Alamar Blue reduction for the SAg and BT systems. For PBMC viability (referred to as PBMC Cytotoxicity within the assay endpoint names), cells were plated (75,000/well in a 96-well plate) and then chemical samples added for 1 h before addition of activators, SEB and TSST-1 (20 ng/mL final concentration each). Cells were incubated for 90 h. Then, Alamar Blue (20 uL/well) (Invitrogen, Cat DAL1100) was added for 6 h, and the plates were read with a fluorescence microplate reader at 546/580 nm (excitation/emission). For PBMC proliferation, cells were plated and activated as above but incubated for only 16 h prior to addition of Alamar Blue. Plates were read after 6 h.
Turning to `O=C(Nc1ccc([N+](=O)[O-])cc1Cl)c1cc(Cl)ccc1O`, the outcome was inactive.

Regarding `CCSC(=O)N(CC(C)C)CC(C)C`, the result was inactive.

Turning to `S=C(S)NCCNC(=S)S.[Mn+2].[S-]C([S-])=NCCN=C([S-])[S-].[Zn+2]`, the outcome was inactive and the AC50 was 6.82 µM (active) [middle of 6 runs].

Consider `O=C(c1ccccc1)C1CCCCC1`, for which the outcome was inactive.

With `O=C(O)c1ccccc1`, the outcome was inactive.

Take `CCOC(=O)C(C)Oc1ccc(Oc2nc3ccc(Cl)cc3o2)cc1` (stereo not given): the result was inactive.

For `CCN(CC)C(=O)c1cccc(C)c1`, the outcome was inactive.

As to `COC(=O)c1ccc(I)cc1S(=O)(=O)NC(=O)Nc1nc(C)nc(OC)n1`, the result was inactive.

On to `CCC(C)OC(=O)N1CCCCC1CCO` (stereo not given), for which the outcome was inactive.

For the compound `CCOC(=O)c1ccc(O)cc1`, the outcome was inactive.

`C=CCOC(Cn1ccnc1)c1ccc(Cl)cc1Cl` (stereo not given): the outcome was inactive.

In the case of `COC(=O)c1ccc(CNS(C)(=O)=O)cc1S(=O)(=O)NC(=O)Nc1nc(OC)cc(OC)n1`, the result was inactive.

In the case of `C[C@]12C[C@H](O)[C@H]3[C@@H](CCC4=CC(=O)CC[C@@]43C)[C@@H]1CC[C@@H]2C(=O)CO`, the result was inactive.

For `CN(C)C(=O)Nc1ccc(Cl)c(Cl)c1`, the result was inactive.

Consider `OB(O)O`, for which the result was inactive.

As for `CCCN(CCC)c1c([N+](=O)[O-])cc(C(F)(F)F)c(N)c1[N+](=O)[O-]`, the AC50 is 36.5 µM (active).

With `O=C(c1ccc(O)cc1O)c1ccc(O)cc1O`, the AC50 is 29.2 µM (active).

For `CCN(Cc1c(F)cccc1Cl)c1c([N+](=O)[O-])cc(C(F)(F)F)cc1[N+](=O)[O-]`, the result was inactive.

For `CCOC(=O)COc1cc(-n2ncc(C(F)(F)F)c(C)c2=O)c(F)cc1Cl`, the result was inactive.

On to `CCCCCCC(C)OC(=O)COc1nc(F)c(Cl)c(N)c1Cl` (stereo not given), for which the AC50 was 34.4 µM (active).

For the compound `CCCCC(CC)COC(=O)c1ccccc1C(=O)O` (stereo not given), the result was inactive.

As to `CCCCOCCOCCOCc1cc2c(cc1CCC)OCO2`, the result was inactive.

As for `S=C([S-])NCCNC(=S)[S-].[Mn+2]`, the outcome was inactive.

Turning to `N[C@@H](Cc1cc(I)c(Oc2ccc(O)c(I)c2)c(I)c1)C(=O)O`, the outcome was inactive.

As to `CC1(C)C(C=C(Cl)Cl)C1C(=O)OCc1cccc(Oc2ccccc2)c1` (stereo not given), the outcome was inactive.

`CCOC(=O)[C@H](C)Oc1ccc(Oc2nc3ccc(Cl)cc3o2)cc1`: the result was inactive.

Turning to `O=C(O)C1(C(=O)Nc2ccc(Cl)cc2Cl)CC1`, the result was inactive.

Take `CCCCCOC(=O)COc1cc(N2C(=O)C3=C(CCCC3)C2=O)c(F)cc1Cl`: the outcome was inactive.

As to `CC(C)(c1ccc(O)cc1)c1ccc(O)cc1`, the outcome was inactive.

On to `CCOC(=O)C(C)Oc1ccc(Oc2cnc3cc(Cl)ccc3n2)cc1` (stereo not given), for which the outcome was inactive.

For `COC(=O)c1c(Cl)nn(C)c1S(=O)(=O)NC(=O)Nc1nc(OC)cc(OC)n1`, the outcome was inactive.

For `COC(=O)c1ccccc1S(=O)(=O)NC(=O)Nc1nc(OC(F)F)cc(OC(F)F)n1`, the outcome was inactive.

Consider `COC(=O)c1ccccc1C(=O)O`, for which the outcome was inactive.

For `CCCCOC(=O)C(C)Oc1ccc(Oc2ccc(C(F)(F)F)cn2)cc1` (stereo not given), the outcome was inactive.

As to `C#CCOC(=O)[C@@H](C)Oc1ccc(Oc2ncc(Cl)cc2F)cc1`, the outcome was inactive.

As for `COC(=O)CSc1cc(N=c2sc(=O)n3n2CCCC3)c(F)cc1Cl`, the result was inactive.

As for `CCNc1nc(N)nc(Cl)n1`, the result was inactive.

On to `CCCCOC(=O)[C@@H](C)Oc1ccc(Oc2ccc(C(F)(F)F)cn2)cc1`, for which the result was inactive.

Consider `CC(=O)[C@H]1CC[C@H]2[C@@H]3CCC4=CC(=O)CC[C@]4(C)[C@H]3CC[C@]12C`, for which the concentration at half-maximal activity (AC50) is 13.1 µM (active).

By AC50 is commonly meant the concentration giving half of the maximal activity seen.
